# Measured values published in PubChem BioAssay (EPA / NIEHS).
# “And” between values parts separate entries of the source, which are not always exact repeats. Equal values may be shown once. Some structures have more than one record in an assay (separate samples or runs), and their calls can disagree. The source made the active and inactive calls. Rule for the calls: active = hit-call score of the fitted dose curve at least 0.9, where 1 is the maximum; inactive = score below 0.9.
# Legend:
# [1] = target: Transcriptional activator Myb (Homo sapiens) (UniProt P10242); assay: ATG_Myb_CIS: Attagene CIS-FACTORIAL HepG2 Assay for human Myeloblastosis (Myb) Proto-Oncogene Transcription Factor (AID 2282986); conditions: HepG2 Attagene CIS-FACTORIAL Myb reporter transcription; actives raise or lower the signal
# In short: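 Transiently transfected HepG2 cells, treated 24 h. Reporter mRNA quantified by RT-PCR/capillary electrophoresis; bidirectional fit relative to DMSO.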
# [2] = target: Nuclear respiratory factor 1 (Homo sapiens) (UniProt Q16656); assay: ATG_NRF1_CIS: Attagene CIS-FACTORIAL HepG2 Assay for human Nuclear Respiratory Factor 1 (NRF1) Orphan Gene (AID 2282987); conditions: HepG2 NRF1 cis-element reporter, Attagene multiplex; actives raise or lower the signal
# In short: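 Cells (HepG2, transient MRTU transfection) are exposed to compound for 24 h, then RNA isolated and reporter mRNA amplified and fluorescently labelled. Fragments are separated by capillary electrophoresis; signal change is fitted bidirectionally relative to DMSO.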
# [3] = ATG_NFI_CIS: Attagene CIS-FACTORIAL HepG2 Assay for human Nuclear Factor I (NFI) (AID 2282989); conditions: HepG2 cis-regulatory reporter, NFI response element transcription; actives raise or lower the signal
# In short: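 HepG2, transient MRTU, 24 h exposure; RNA→cDNA→PCR→FAM label→HpaI→CE fluorescence. Bidirectional fit, DMSO = baseline.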
# [4] = target: Myc proto-oncogene protein (Homo sapiens) (UniProt P01106); assay: ATG_Myc_CIS: Attagene CIS-FACTORIAL HepG2 Assay for human Myelocytomatosis (Myc) Proto-Oncogene Transcription Factor (AID 2282990); conditions: HepG2, Attagene cis-reporter transcription factor activity; actives raise or lower the signal
# In short: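 Multiplexed cis-reporter transcription in HepG2 cells after 24 h chemical treatment. Reporter mRNA measured by RT-PCR and capillary electrophoresis fluorescence; activity fitted bidirectionally against DMSO control.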
# [5] = ATG_NF_kB_CIS: Attagene CIS-FACTORIAL HepG2 Assay for human Nuclear Factor Kappa B (NF-kB) (AID 2282991); conditions: HepG2 Attagene cis-factorial NF-kB reporter mRNA; actives raise or lower the signal
# In short: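 Measures mRNA induction of an NF-kB-responsive cis-element reporter in HepG2 cells transfected with multiple reporter units, sampled 24 h post-dosing; quantified by fluorescence after RT-PCR and capillary electrophoresis, fitted for activation or inhibition against DMSO.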
# [6] = ATG_NRF2_ARE_CIS: Attagene CIS-FACTORIAL HepG2 Assay for human Nuclear Factor Erythroid 2 Related Factor 2 (NFR2) response to Antioxidant Response Elements (ARE) (AID 2282992); conditions: HepG2 Attagene ARE/NRF2 reporter, transcription factor activity; actives raise or lower the signal
# In short: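 HepG2 cells transiently transfected with multiplexed cis-regulated reporter transcription units measure endogenous transcription factor activity. Reporter mRNA at 24 h is quantified by RT-PCR, fluorescent labelling and capillary electrophoresis, with bidirectional fitting relative to DMSO.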
# [7] = ATG_Oct_MLP_CIS: Attagene CIS-FACTORIAL HepG2 Assay for human Octamer-Binding Transcription Factor (Oct) (AID 2282993); conditions: HepG2 Attagene cis-factorial Oct reporter, mRNA; actives raise or lower the signal
# In short: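 Multiplexed cis-reporter assay in human liver HepG2 cells, 24 h incubation. Reporter RNA amplified and labelled, then resolved by capillary electrophoresis; DMSO serves as negative control and baseline.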
# [8] = BSK_3C_TissueFactor: BioMAP Diversity Plus: 3C Assay for Tissue Factor Biomarker Activity (AID 2282997); conditions: BioMAP 3C HUVEC, tissue factor biomarker readout; actives raise or lower the signal
# In short: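 Values derive from bidirectional curve fitting against DMSO of Tissue Factor ELISA signals, taken 24 h after dosing primary human umbilical vein endothelial cells.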
# [9] = BSK_3C_uPAR: BioMAP Diversity Plus: 3C Assay for Urokinase-type plasminogen activator receptor (uPAR) Biomarker Activity (AID 2282998); conditions: BioMAP 3C HUVEC, uPAR biomarker ELISA; actives raise or lower the signal
# In short: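 Dose primary human umbilical vein endothelial cells, incubate 24 h, measure cell-surface uPAR by ELISA, then fit the signal in both directions against the DMSO negative control.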
# [10] = target: Cellular tumor antigen p53 (Homo sapiens) (UniProt P04637); assay: ATG_p53_CIS: Attagene CIS-FACTORIAL HepG2 Assay for human p53 Transcription Factor (AID 2282994); conditions: HepG2 p53 cis-element reporter, Attagene mRNA; actives raise or lower the signal
# In short: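 HepG2 cells transiently transfected with multiplexed cis-regulated reporter transcription units read endogenous TF activity. After 24 h compound exposure, reporter mRNA was quantified by RT-PCR, fluorescent labelling, HpaI digestion and capillary electrophoresis; bidirectional fits versus DMSO baseline.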
# Chain of Cellular tumor antigen p53 (Homo sapiens) (P04637 whole entry, looked up): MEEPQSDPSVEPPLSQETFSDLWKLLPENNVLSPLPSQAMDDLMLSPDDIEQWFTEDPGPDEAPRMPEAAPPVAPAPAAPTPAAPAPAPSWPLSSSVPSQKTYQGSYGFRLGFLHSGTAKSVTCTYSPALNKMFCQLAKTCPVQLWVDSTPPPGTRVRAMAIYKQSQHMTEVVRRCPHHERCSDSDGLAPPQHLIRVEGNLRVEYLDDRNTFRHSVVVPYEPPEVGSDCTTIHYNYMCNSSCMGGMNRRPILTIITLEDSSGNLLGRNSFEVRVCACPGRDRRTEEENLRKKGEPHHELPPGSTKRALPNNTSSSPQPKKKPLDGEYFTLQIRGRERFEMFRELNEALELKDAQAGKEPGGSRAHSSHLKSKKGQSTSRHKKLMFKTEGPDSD
# Chain of Transcriptional activator Myb (Homo sapiens) (P10242 whole entry, looked up): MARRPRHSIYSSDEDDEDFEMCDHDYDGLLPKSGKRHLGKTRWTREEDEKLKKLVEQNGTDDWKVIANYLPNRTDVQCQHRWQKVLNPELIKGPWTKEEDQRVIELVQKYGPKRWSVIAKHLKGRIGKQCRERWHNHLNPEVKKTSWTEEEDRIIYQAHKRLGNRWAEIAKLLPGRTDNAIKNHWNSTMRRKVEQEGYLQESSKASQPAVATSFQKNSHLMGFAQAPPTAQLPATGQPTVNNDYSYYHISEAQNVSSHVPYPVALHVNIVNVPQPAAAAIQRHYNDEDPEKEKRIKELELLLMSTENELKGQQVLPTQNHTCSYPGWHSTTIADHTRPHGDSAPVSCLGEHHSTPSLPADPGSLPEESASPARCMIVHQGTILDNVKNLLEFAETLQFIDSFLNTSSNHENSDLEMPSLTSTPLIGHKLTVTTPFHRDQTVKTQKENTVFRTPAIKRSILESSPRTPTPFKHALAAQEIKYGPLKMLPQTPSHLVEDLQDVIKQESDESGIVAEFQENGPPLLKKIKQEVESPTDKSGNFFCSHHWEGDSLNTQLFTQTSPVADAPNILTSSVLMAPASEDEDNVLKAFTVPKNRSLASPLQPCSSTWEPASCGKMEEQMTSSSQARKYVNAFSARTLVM
# Chain of Myc proto-oncogene protein (Homo sapiens) (P01106 whole entry, looked up): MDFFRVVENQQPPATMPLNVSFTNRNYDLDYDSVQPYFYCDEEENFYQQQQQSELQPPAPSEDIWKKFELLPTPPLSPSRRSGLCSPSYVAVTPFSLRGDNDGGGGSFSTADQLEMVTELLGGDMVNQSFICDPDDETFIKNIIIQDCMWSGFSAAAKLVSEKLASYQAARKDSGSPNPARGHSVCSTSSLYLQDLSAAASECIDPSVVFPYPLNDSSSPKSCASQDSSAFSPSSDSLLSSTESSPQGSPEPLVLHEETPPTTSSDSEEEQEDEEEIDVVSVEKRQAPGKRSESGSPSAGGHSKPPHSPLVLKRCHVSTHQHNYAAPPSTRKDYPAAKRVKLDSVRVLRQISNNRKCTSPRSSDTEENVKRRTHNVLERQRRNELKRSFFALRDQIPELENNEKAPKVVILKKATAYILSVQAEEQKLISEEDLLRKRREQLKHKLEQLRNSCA
# Chain of Nuclear respiratory factor 1 (Homo sapiens) (Q16656 whole entry, looked up, the tested form may be a part): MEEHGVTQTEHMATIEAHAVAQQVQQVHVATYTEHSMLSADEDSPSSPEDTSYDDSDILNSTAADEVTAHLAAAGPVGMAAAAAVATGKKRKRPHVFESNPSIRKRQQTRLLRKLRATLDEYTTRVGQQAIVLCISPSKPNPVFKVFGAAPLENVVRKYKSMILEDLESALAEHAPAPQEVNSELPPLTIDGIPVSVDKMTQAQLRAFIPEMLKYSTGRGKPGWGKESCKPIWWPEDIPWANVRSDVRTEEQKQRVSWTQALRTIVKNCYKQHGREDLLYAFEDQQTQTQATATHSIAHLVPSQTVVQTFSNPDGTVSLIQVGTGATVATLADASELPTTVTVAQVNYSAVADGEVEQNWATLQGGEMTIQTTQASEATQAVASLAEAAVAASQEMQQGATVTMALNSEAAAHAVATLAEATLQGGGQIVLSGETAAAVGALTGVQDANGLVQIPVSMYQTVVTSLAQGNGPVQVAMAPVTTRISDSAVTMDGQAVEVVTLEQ
SMILES,outcome [1],outcome [2],outcome [3],outcome [4],outcome [5],outcome [6],outcome [7],outcome [8],outcome [9],AC50 [2],AC50 [5],AC50 [6],AC50 [7],AC50 [10],AC50 [9],outcome [10],AC50 [8],AC50 [3],AC50 [4],AC50 [1]
CCNc1nc(NC(C)C)nc(SC)n1,inactive,inactive,inactive,inactive,inactive,inactive,inactive,inactive,inactive,–,–,–,–,–,–,–,–,–,–,–
CC(c1ccc(O)cc1)(c1ccc(O)cc1)c1ccc(O)cc1,inactive,–,inactive,inactive,–,–,–,inactive,–,20.2 µM (active),18.9 µM (active),19.6 µM (active),11.1 µM (active),11.1 µM (active),32.6 µM (active),–,–,–,–,–
CCSC(=O)N(CC)C1CCCCC1,inactive,inactive,inactive,inactive,inactive,inactive,inactive,inactive,inactive,–,–,–,–,–,–,–,–,–,–,–
Cc1cccc(C)c1N,inactive,inactive,inactive,inactive,inactive,inactive,inactive,inactive,inactive,–,–,–,–,–,–,inactive,–,–,–,–
O=C(NC(=O)c1c(F)cccc1F)Nc1cc(Cl)c(OC(F)(F)C(F)F)c(Cl)c1,inactive,inactive,inactive,inactive,inactive,inactive,inactive,–,inactive,–,–,–,–,–,–,–,1.03 µM (active),–,–,–
NS(=O)(=O)C(F)(F)C(F)(F)C(F)(F)C(F)(F)C(F)(F)C(F)(F)C(F)(F)C(F)(F)F,inactive,inactive,–,inactive,inactive,–,–,–,–,–,60.1 µM (active) and 253 µM (active),28.9 µM (active) and 268 µM (active) and 15.4 µM (active),–,112 µM (active),29.9 µM (active) and 42.3 µM (active) and 44.1 µM (active),inactive,30.2 µM (active) and 49.5 µM (active) and 52.9 µM (active),44.3 µM (active) and 37.1 µM (active) and 50 µM (active),27.6 µM (active),–
c1cc2ccc3cccc4ccc(c1)c2c34,inactive,inactive,inactive,inactive,inactive,inactive,inactive,–,inactive,–,–,–,–,–,–,inactive,5.47 µM (active),–,–,–
CCCCCCCCCc1ccc(O)cc1,inactive,inactive,inactive,inactive,inactive,–,–,–,–,174 µM (active),68.8 µM (active),11.1 µM (active) and 26.6 µM (active) and 14.3 µM (active),–,–,15.5 µM (active),–,16.1 µM (active),–,69 µM (active),157 µM (active)
Oc1ccc(C(c2ccc(O)cc2)(C(F)(F)F)C(F)(F)F)cc1,inactive,inactive,inactive,inactive,inactive,–,inactive,–,–,–,–,11.1 µM (active) [middle of 4 runs],16.3 µM (active) and 16.7 µM (active) and 18.1 µM (active),16.9 µM (active),21.9 µM (active),inactive,35 µM (active),17.7 µM (active),20.3 µM (active),–
CCC(=O)O[C@H]1CC[C@H]2[C@@H]3CCC4=CC(=O)CC[C@]4(C)[C@H]3CC[C@]12C,inactive,inactive,inactive,inactive,inactive,–,–,–,–,122 µM (active),–,158 µM (active) [middle of 4 runs],–,–,24.9 µM (active),–,31.4 µM (active),–,165 µM (active) and 163 µM (active),164 µM (active)
CCC(C)(CC)c1cc(NC(=O)c2c(OC)cccc2OC)on1,inactive,inactive,inactive,inactive,inactive,–,–,inactive,inactive,–,–,0.289 µM (active),1.64 µM (active),–,–,–,–,–,–,–
ClC1=C(Cl)[C@]2(Cl)[C@@H]3[C@@H](Cl)[C@H]4O[C@H]4[C@@H]3C1(Cl)C2(Cl)Cl,inactive,–,–,inactive,inactive,–,–,inactive,inactive,150 µM (active),–,28.4 µM (active),60 µM (active),–,–,–,–,65.1 µM (active),–,–
CC(C)C(=O)OCC(C)(C)C(OC(=O)C(C)C)C(C)C (stereo unspecified),inactive,inactive,inactive,inactive,inactive,inactive,inactive,inactive,inactive,–,–,–,–,–,–,inactive,–,–,–,–
Sc1ccccc1,inactive,inactive,inactive,inactive,inactive,inactive,inactive,inactive,inactive,–,–,66 µM (active),–,–,–,–,–,–,–,–
OCC(O)CO,inactive,inactive,inactive,inactive,inactive,inactive,–,–,–,–,–,–,–,–,–,–,–,–,–,–
Cc1ccc(O)c(C)c1,inactive,inactive,inactive,inactive,inactive,–,inactive,inactive,inactive,–,–,7.51 µM (active),–,–,–,inactive,–,–,–,–
Nn1cnnc1,inactive,inactive,inactive,inactive,inactive,inactive,inactive,inactive,inactive,–,–,–,–,–,–,–,–,–,–,–
O=S(=O)(O)C(F)(F)C(F)(F)C(F)(F)C(F)(F)C(F)(F)C(F)(F)F,inactive,inactive,inactive,inactive,inactive,–,inactive,inactive,inactive,–,–,132 µM (active) [middle of 4 runs],–,–,–,–,–,–,–,–
C[C@]12CCC(=O)C=C1CC[C@@H]1[C@@H]2CC[C@@]2(C)[C@H]1CC[C@]2(C)O,inactive,inactive,inactive,inactive,–,–,inactive,inactive,inactive,21.6 µM (active),–,60.3 µM (active) and 53.6 µM (active) and 91.5 µM (active),–,–,–,–,–,–,–,–
Cc1cc(O)ccc1Cl,inactive,inactive,inactive,inactive,inactive,inactive,inactive,inactive,inactive,–,–,–,–,–,–,inactive,–,–,–,–
CCCCCCCCOC(=O)c1ccccc1C(=O)OCCCCCCCC,inactive,inactive,inactive,inactive,inactive,inactive,inactive,inactive,inactive,–,–,–,–,–,–,–,–,–,–,–
Cc1cccc([N+](=O)[O-])c1,inactive,inactive,inactive,inactive,inactive,inactive,inactive,inactive,inactive,–,–,–,–,–,–,–,–,–,–,–
c1ccc(-c2ccccc2)cc1,inactive,inactive,inactive,inactive,inactive,inactive,inactive,inactive,inactive,–,–,–,–,197 µM (active),–,–,–,–,–,–
CCCCCCCCCC[N+](C)(C)CCCCCCCCCC,inactive,–,inactive,–,inactive,–,–,–,–,100 µM (active),–,3.63 µM (active),3.99 µM (active),–,2.43 µM (active),–,4.21 µM (active),–,7.82 µM (active),–
ClC(Cl)=C(c1ccc(Cl)cc1)c1ccc(Cl)cc1,inactive,inactive,–,inactive,inactive,–,–,–,–,61.1 µM (active) and 100 µM (active),–,50.7 µM (active) [middle of 4 runs],–,–,33.4 µM (active),–,29.4 µM (active),100 µM (active) and 114 µM (active) and 152 µM (active),169 µM (active) and 129 µM (active),–
Cc1ccccc1[N+](=O)[O-],inactive,inactive,inactive,inactive,inactive,inactive,inactive,inactive,inactive,–,–,–,–,–,–,–,–,–,–,–
O=S(=O)(O)C(F)(F)C(F)(F)C(F)(F)C(F)(F)F,inactive,inactive,inactive,inactive,inactive,inactive,inactive,inactive,inactive,–,–,–,–,–,–,inactive,–,–,–,–
CCC(C)(c1ccc(O)cc1)c1ccc(O)cc1,inactive,inactive,inactive,inactive,inactive,inactive,–,inactive,–,–,44.8 µM (active),20 µM (active) and 15.3 µM (active) and 9.27 µM (active),–,–,32.8 µM (active),–,–,53 µM (active),–,–
CC(C)(c1ccccc1)c1ccc(O)cc1,inactive,inactive,inactive,inactive,inactive,–,inactive,–,–,–,53.1 µM (active) and 50.4 µM (active),33.4 µM (active) and 45.2 µM (active) and 22.5 µM (active),54.7 µM (active) and 33.4 µM (active),–,31.1 µM (active),–,30.5 µM (active),49.6 µM (active),33.4 µM (active),51.8 µM (active)
Oc1c(Cl)c(Cl)c(Cl)c(Cl)c1Cl,inactive,inactive,inactive,inactive,inactive,–,–,inactive,–,12.5 µM (active) and 25.7 µM (active),9.11 µM (active),13.7 µM (active) and 12.5 µM (active) and 2.62 µM (active),–,–,13.5 µM (active) and 10.7 µM (active),–,26.9 µM (active),27.4 µM (active) and 51 µM (active),50 µM (active) and 91.9 µM (active),–
